According to PubChem BioAssay AID504861 (Broad Institute, 2011):
Among all 1,200 compounds or so, about 290 (24%) were called active. Inconclusive results (about 3%) are left out. A selection follows. Results with a measured potency or affinity are listed apart. Values without a mark were called inactive.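 The calls were made as follows: active = compounds lowering cell viability signal with fitted half-maximal concentration at most ten times their highest tested concentration; inconclusive = flat fit with 30 to 70% signal loss, or poor fit; inactive = the rest.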

experiment: cytotoxicity in HEK293T cells – cell-based, CellTiter-Glo luminescence, cherry-picks, cytotoxicity control for LMP1 NF-kB inhibitor project, dose response (AID 504861); conditions: HEK293T viability, CellTiter-Glo ATP luminescence, 48 h; series mostly up to 26 µM; activity change, negative = cytotoxicity: at the top concentration

SMILES | activity change, negative = cytotoxicity [%]
O=S(=O)(N/N=C/c1ccccc1F)c1ccccc1 | 10.4
Cc1cc(N2CCOCC2)c2c(N)c(Br)cc(C)c2n1 | -2.56
C=CCn1c(=O)/c(=C/c2ccc(Cl)cc2)s/c1=C(\C#N)c1nnc2n1CCCCC2 | 4.2
NC(=O)CC(NC(=O)c1ccccc1)c1ccc(NC2CCN(Cc3ccccc3)CC2)c([N+](=O)[O-])c1 (stereo not drawn) | -1.78
C=CCN1CCN(C(CC(C)C)c2nnnn2CCOC)CC1 (stereo not drawn) | 10.7
O=C(CCS(=O)(=O)c1ccccc1)Nc1nccs1 | 4.41
CCC(C)(C)NC(=O)C(c1ccc(F)cc1)N(CCOC)C(=O)CCC(=O)Nc1nccs1 (stereo not drawn) | -8.1
CCC(=O)OC1c2ccccc2C(=O)N1Cc1ccccc1 (stereo not drawn) | 3.57
COc1ccc(S(=O)(=O)N2CCN(CC(=O)Nc3cc(OC)cc(OC)c3)CC2)cc1 | 9.62
COC(=O)C1=C(C(=O)c2ccccc2)C(c2ccccc2)n2nnnc2N1 (stereo not drawn) | 5.26
O=C(CN1C(=O)CCOc2ccccc21)Nc1ccc(Cl)c(S(=O)(=O)N2CCOCC2)c1 | -1.24
CCCCCCCCOC(=O)/C=C/c1c(C)[nH]c(=O)[nH]c1=O | 4.83
Cc1c(NC(=O)c2cc(-c3cccs3)nc3ccccc23)c(=O)n(-c2ccccc2)n1C | -9.52
Cn1cccc1/C=C1\CC(C(C)(C)C)C/C(=C\c2cccn2C)C1=O (stereo not drawn) | 5.18
O=C(c1ccc(COc2ccccc2Cl)o1)N1CCCC1 | 3.19
CCCCCCNC(=O)O[C@]12C[C@@H](C(=O)OC)[C@@H](C(=O)OC)C[C@@]1(O)CN(S(=O)(=O)c1ccc(C)cc1)C2 | 3.74
COC(=O)CN(c1ccccc1F)S(=O)(=O)c1ccc(C)cc1 | 1.16
COc1ccc(-c2[nH]ncc2-c2ccc3c(c2)OCCO3)c(O)c1 | 5.3
N#CC1=C(N)OC2=C(C(=O)CCC2)C12C(=O)N1CCCc3cccc2c31 (stereo not drawn) | 18.7
COC(CNC(=O)c1ccc(N2CCC3(CC2)OCCO3)c([N+](=O)[O-])c1)OC | 21.8
COc1ccc(C)cc1S(=O)(=O)N(CC(=O)Nc1cc([N+](=O)[O-])ccc1C)c1ccc(C)c(C)c1 | 14.1
Cc1cc(C(=O)COC(=O)c2cccc(NS(C)(=O)=O)c2)c(C)n1CC1CCCO1 (stereo not drawn) | -1.07
O=C(O)c1cccc(NC(=O)c2cn(-c3ccccc3)nc2-c2ccc(F)cc2)c1 | -2.08

SMILES | activity change, negative = cytotoxicity [%]
Cc1ccc(C(=O)Nc2ncc3c(Cl)cccc3n2)cc1 | -4.06
CCn1c(CCNC(=O)c2ccc(OC)cc2)nnc1SCc1ccc(Cl)cc1Cl | -1.26
CC(C)(C)c1ccc(-c2noc(CCC(N)=O)n2)cc1 | 4.9
CCOC(=O)c1cn2nc(N3CCCC3)ccc2n1 | -3.72
Cc1ccc(NC(=O)C(=O)Nc2ccccn2)cc1 | -1.38
S=C(NN=C1C2CC3CC(C2)CC1C3)Nc1ccccc1 | 7.44
O=C(Nc1cccc(Cl)c1)Nc1cccc(C(=O)O)c1 | 4.19
Cc1ccc(NC(=S)NCc2cccs2)cc1 | 6.68
CNC1(C)[C@H]2CC[C@H](C2)C1(C)C (stereo partly drawn) | -0.979
CC(=O)c1cccc(NC(=O)Nc2ccc(C(=O)N3CCOCC3)cc2)c1 | -7.4
CCCCCc1ccc(-c2ccc(/C=C/C(=O)O)cc2)nc1 | -2.31
COc1ccc(-c2nc(C)ncc2-c2ccccc2)c(O)c1 | -3.21
Cc1ccc(N(Cc2cc3ccccc3[nH]c2=O)C(=O)c2ccco2)c(C)c1 | 7.35
O=C(O)c1cccc(Nc2ccnc(Nc3cccc(C(=O)O)c3)n2)c1 | -5.64
CCN(C(=O)CSc1nnc(Nc2cccc(C)c2C)s1)C1CCS(=O)(=O)C1 (stereo not drawn) | 15.3
COc1ccc(-c2nc(CN3CCC(C(=O)N4CCOCC4)CC3)c(C)o2)cc1C | -0.49
Cc1cc(C)c2sc(NC(=O)C3CC3)nc2c1 | 4.24
CCOC(=O)Oc1c(OC)cc(C(=O)O[C@@H]2C[C@@H]3CN4CCc5c([nH]c6cc(OC)ccc56)[C@H]4C[C@@H]3[C@H](C(=O)OC)[C@H]2OC)cc1OC | -5.9
Nc1ccn([C@@H]2O[C@H](CO)[C@@H](O)[C@@H]2O)c(=O)n1 | 0.472
Cc1cc(N2CCCC2=O)cc(C)c1S(=O)(=O)Nc1c(C)nn(C)c1C | 1.46
Cn1cccc1-c1cc(C(=O)N2CCc3c([nH]c4ccccc34)C2c2ccccn2)[nH]n1 (stereo not drawn) | -10.6
COc1ccc(-c2oc3ncnc(NCCN4CCOCC4)c3c2-c2ccc(OC)cc2)cc1 | 2.98
CSc1nc(C)nc2c1c(=O)n(C)c(=O)n2C | 8.38

SMILES | activity change, negative = cytotoxicity [%]
Cc1ccc(/C=C/c2nc3ccccc3s2)s1 | -11.8
Cn1cc(CC(=O)NCCCN2CCCC2)c2ccccc21 | 3.13
CCc1cc(Cl)c(OC)c(C(=O)NC[C@@H]2CCCN2CC)c1O | -6.38
c1ccc2c3c([nH]c2c1)C(C1CCCCC1)N(Cc1ncc[nH]1)CC3 (stereo not drawn) | 1.16
Cc1ccc(C(=O)Nc2sc(Cc3ccc4c(c3)OCO4)c(C)c2C(N)=O)cc1 | 6.6
Cn1ncc(Cl)c1C(=O)NC1CCCC1 | 7.6
CCN(CC)c1ccc(NC(=O)c2cccc(F)c2)c(C)c1 | 1.9
O=C(Nc1ccc(N2CCOCC2)cc1)c1cnccn1 | 1.13
COc1ccccc1N1CCN(CCCNC(=O)C2CCCN(c3ncnc4c3nc3n4CCCCC3)C2)CC1 (stereo not drawn) | -8.21
CNC(=O)c1[nH]cnc1C(=O)N[C@@H](CCCCNC(=O)OC(C)(C)C)C(=O)OC(C)(C)C | 1.6
CCOC(=O)c1c(-n2cccc2)sc2c1CCCC2=O | 7.85
Cc1ccccc1C(=O)c1c[nH]c(C(=O)NCc2ccco2)c1 | 12.1
O=c1c2cnn(-c3ccccc3)c2nc(-c2cccs2)n1-c1ccc(Cl)cc1 | -3.75
Cc1ccc(OCC(=O)NNC(=S)NC(=O)C2CCCCC2)c(C)c1 | -1.86
N#Cc1c(NC(=O)CCCC(=O)O)sc2c1CCCCC2 | 7.69
COC(=O)CCNc1ccc2c(c1)OCCO2 | -7.17
COc1ccc(C(=O)OCC(=O)c2c[nH]c3ccccc23)cc1OC | 0.68
Clc1ccc(-c2nnc(NC3=NCCCCC3)o2)cc1 | -3.14
O=C(O)c1ccc(-n2cncn2)c([N+](=O)[O-])c1 | 0.957
CN(C)c1ccnc2sc(C(N)=O)c(N)c12 | 2.86
Cc1ccc(CNC(=O)C2CCN(S(=O)(=O)c3c(C)noc3/C=C/c3ccco3)CC2)cc1 | 2.54
Cc1nc(N)nc(SCc2ccc([N+](=O)[O-])cc2)c1N | 11.7
